# About 2,000 (4.3%) of roughly 47,000 compounds were called active. Cut-off read from the data, not from the text of the source: active = inhibition above about 30%; inactive = the rest. The entries come from a sample that favours actives as a whole.
# Biological target: Ubiquitin carboxyl-terminal hydrolase 8 (Homo sapiens) (UniProt P40818)
# Assay: blocks human USP8 ubiquitin-rhodamine cleavage (AID 1645853)
# Conditions: purified USP8, Ub-rhodamine cleavage fluorescence, 30 min; at 20 µM; stronger effect = higher value
# Chain of Ubiquitin carboxyl-terminal hydrolase 8 (Homo sapiens) (P40818 whole entry, looked up): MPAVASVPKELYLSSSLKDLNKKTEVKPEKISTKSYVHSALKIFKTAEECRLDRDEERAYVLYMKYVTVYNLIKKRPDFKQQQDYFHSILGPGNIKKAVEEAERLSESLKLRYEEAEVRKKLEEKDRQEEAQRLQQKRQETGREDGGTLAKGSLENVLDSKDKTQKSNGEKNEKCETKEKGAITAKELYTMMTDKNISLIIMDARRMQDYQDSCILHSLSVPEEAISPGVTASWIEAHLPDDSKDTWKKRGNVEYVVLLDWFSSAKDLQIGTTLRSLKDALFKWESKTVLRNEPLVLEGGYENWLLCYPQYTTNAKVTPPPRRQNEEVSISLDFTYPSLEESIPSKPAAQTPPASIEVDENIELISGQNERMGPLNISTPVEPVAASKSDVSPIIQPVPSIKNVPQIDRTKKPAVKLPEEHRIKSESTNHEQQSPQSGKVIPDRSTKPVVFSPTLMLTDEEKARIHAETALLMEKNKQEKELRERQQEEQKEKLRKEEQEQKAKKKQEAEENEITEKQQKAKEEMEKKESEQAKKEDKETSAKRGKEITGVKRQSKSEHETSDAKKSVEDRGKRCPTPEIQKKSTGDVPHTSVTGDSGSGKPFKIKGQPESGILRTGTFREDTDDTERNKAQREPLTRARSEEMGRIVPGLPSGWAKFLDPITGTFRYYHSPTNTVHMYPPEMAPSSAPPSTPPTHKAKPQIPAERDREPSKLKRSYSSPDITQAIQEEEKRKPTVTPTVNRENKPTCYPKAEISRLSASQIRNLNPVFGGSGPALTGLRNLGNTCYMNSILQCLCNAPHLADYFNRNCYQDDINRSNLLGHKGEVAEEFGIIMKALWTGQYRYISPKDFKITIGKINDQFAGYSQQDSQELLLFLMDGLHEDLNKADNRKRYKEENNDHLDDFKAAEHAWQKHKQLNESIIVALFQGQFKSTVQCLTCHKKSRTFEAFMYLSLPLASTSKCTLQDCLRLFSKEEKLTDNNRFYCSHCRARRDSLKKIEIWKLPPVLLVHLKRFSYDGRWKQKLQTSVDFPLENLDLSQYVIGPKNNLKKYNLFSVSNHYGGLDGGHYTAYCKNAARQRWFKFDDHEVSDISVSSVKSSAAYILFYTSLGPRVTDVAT
row,Structure (SMILES),inhibition
1,Cc1ccc(NC(=O)NCc2nnnn2-c2ccccc2)cc1C,0.496% (inactive)
2,O=C(NCc1ccc2c(c1)OCO2)c1cc2c(s1)CS(=O)(=O)C2,47.6% (active)
3,O=C(NCc1ccc2c(c1)OCO2)C1CCCN(c2nc3ccc(Cl)cc3[nH]2)C1 (centres undefined),7.49% (inactive)
4,Cc1cc(OCC(=O)Oc2ccc(-n3cnnn3)cc2)cc(C)c1Cl,44.3% (active)
5,Cc1nc(N)ncc1C(=O)N1CCCC(C)(C(=O)NC2CCCC2)C1 (centres undefined),4.82% (inactive)
6,COCCn1c(=O)[nH]c2cc(C(=O)NCCNc3ccc([N+](=O)[O-])cc3C#N)ccc2c1=O,55.6% (active)
7,COc1ccc(-c2nc3c(c(=O)c4ccccc4n3C)c(=O)n2CCc2ccc(OC)c(OC)c2)cc1,33.9% (active)
8,COc1cccc(S(=O)(=O)N2CCC(n3cnnc3C3CC3)CC2)c1,1.34% (inactive)
9,O=S1(=O)c2ccccc2C(Oc2ccccc2)CN1CCO (centres undefined),-13.4% (inactive)
10,O=C(/C=C/c1ccc(Cl)cc1)Nc1ccc2c(c1)OCCO2,-8.51% (inactive)
11,COc1ccc2ncc(S(=O)(=O)c3ccccc3)c(Nc3ccc(F)cc3)c2c1,17.2% (inactive)
12,CO\C=C(C(=O)OC)/C(=C\C=C\c1ccccc1)CO,-79.7% (inactive)
13,CCc1cc(=O)n(CC(=O)Nc2cc(C)on2)c(-c2ccccc2)n1,-44.3% (inactive)
14,Cc1nc2cc(-c3noc(-c4sc(C)nc4C)n3)ccc2o1,7.81% (inactive)
15,O=C(c1ccccc1)N1CCCCCC1C1CCNCC1 (centres undefined),-4.33% (inactive)
16,Cc1ccc(CC(=O)N2CCN(C(=O)c3cc(-c4ccccn4)n[nH]3)CC2)cc1,-164% (inactive)
17,c1ccc(CN2CCCC(c3nc(-c4cccnc4)n[nH]3)C2)cc1 (centres undefined),-0.172% (inactive)
18,CCN1C(=O)c2ccccc2C(=O)[C@@]2(C)CN(C(=O)c3ccccc3)C[C@@H]12,15.6% (inactive)
19,Nc1c(-c2ccc(Cl)cc2)cnc2c(-c3ccccc3)c(COc3ccccc3)nn12,-0.15% (inactive)
20,O=c1c2ccccc2n(Cc2ccccc2Cl)c(=O)n1Cc1ccco1,-2.33% (inactive)
21,O=C(NC1CCN(Cc2ccccc2)CC1)c1cn2c(n1)CCCC2,-18.5% (inactive)
22,Cc1ccc(CCNCc2c(C(=O)O)n(C)c3ccccc23)cc1,-1.77% (inactive)
23,COc1cc(NC(=O)CSc2nc3ccncc3[nH]2)cc(OC)c1,1.79% (inactive)

row,Structure (SMILES),inhibition
1,CCCc1noc(-c2ccc(-n3ncc(C(=O)N4CCOCC4)c3C)nc2)n1,0.113% (inactive)
2,Cc1nc(CC(=O)Nc2ccc(F)c(F)c2)sc1C(=O)NC1CC1,10.3% (inactive)
3,CC1=C(C(=O)Nc2ccc(C)cc2C)C(c2cccs2)n2c(nc3ccccc32)N1 (centres undefined),31.4% (active)
4,O=C(Cc1ccccc1Cl)Nc1ccc(N2CCOCC2)cc1,51.8% (active)
5,O=C(Nc1cccnc1)[C@H]1C[C@@H]2CN(S(=O)(=O)C3CC3)C[C@H]1O2,-14% (inactive)
6,Cc1cccc(NC(=O)N2CCCC3(CCCN3C)C2)c1 (centres undefined),-319% (inactive)
7,CC(C)(C)c1ccc(Cn2nnc3c(=O)[nH]c(C4CCN(S(=O)(=O)c5ccc6c(c5)OCCO6)CC4)nc32)cc1,7.01% (inactive)
8,CC(C)NC(=O)c1cccc(-n2cnnn2)c1,-259% (inactive)
9,CNC1C(OC2C(OC3C(O)C(O)C(OC(N)=O)C(O)C3N=C(N)N)OC(C)C2(O)CO)OC(CO)C(O)C1O (centres undefined),0.384% (inactive)
10,Cn1c(=O)c2c(ncn2Cc2nnc(-c3ccccc3)o2)n(C)c1=O,64.8% (active)
11,CCc1cccc(C)c1NC(=O)Cn1nc2ccc(C(=O)NCc3ccccc3)cn2c1=O,74.5% (active)
12,CC(=O)N1Cc2ccccc2OC2(CCN(CC(=O)Nc3cccc(C)c3C)CC2)C1,-15.9% (inactive)
13,Cc1cc(Cl)ccc1OCCCC(=O)NCc1ccccn1,-25% (inactive)
14,O=C(Nc1cccc2ccccc12)N1CCN(Cc2ccc3c(c2)OCO3)CC1,61.7% (active)
15,CCOC(=O)C1CCN(S(=O)(=O)c2cc3[nH]c4c(c3cc2CC)C(=O)CCC4)CC1,-25.1% (inactive)
16,O=c1c2c(ncn2C2CCCC2)n(Cc2ccccc2)c(=O)n1Cc1ccccc1,1.24% (inactive)
17,CCOc1ccccc1NC(=O)Nc1cc(-c2nc3ccccc3o2)ccc1OC,21.7% (inactive)
18,Cc1ccccc1-c1nc(-c2cccc(OCC(=O)N3CCOCC3)c2)no1,7.89% (inactive)
19,CCCCN(c1ccccc1)S(=O)(=O)c1cccc(C(=O)OCC(=O)NCc2ccc3c(c2)OCO3)c1,22.8% (inactive)
20,O=C(CSc1n[nH]c(-c2cccnc2)n1)Nc1ccc(Cl)cc1,-5.47% (inactive)
21,Cc1ccn2cc(-c3ccc(NS(=O)(=O)c4cc(C)c(C)cc4C)cc3)nc2n1,21.4% (inactive)
22,O=C(CN1CCC(c2nc(-c3ccccc3)no2)CC1)Nc1ccccc1,3.46% (inactive)
23,CS(=O)(=O)N(Cc1ccccc1F)c1ccc(Oc2ccc(N(Cc3ccccc3F)S(C)(=O)=O)cc2)cc1,0.186% (inactive)

row,Structure (SMILES),inhibition
1,COC(=O)c1cc2c(ccn2C)n1CC(=O)N1CCN(Cc2ccc3c(c2)OCO3)CC1,22.5% (inactive)
2,O=C(c1ccccc1)c1ccc(NC2CCCc3ccccc32)c([N+](=O)[O-])c1 (centres undefined),-7.98% (inactive)
3,Cc1cc(=O)n(CC(=O)NCc2ccccc2)c(N2CCCC2)n1,2.35% (inactive)
4,Cc1ccc(-n2c3c(c(=O)[nH]c2=O)CN(Cc2ccco2)CN3)cc1,-10.7% (inactive)
5,O=C(NC(c1ccccc1)C1CC1)c1ccc2c(c1)S(=O)(=O)Nc1ncnn1-2 (centres undefined),-8.33% (inactive)
6,CC1(C)[C@H](Cc2cc(-c3ccccc3)on2)C[C@@H]1NC(=O)C1CC1,-0.801% (inactive)
7,N#Cc1ccccc1Cn1c(=O)n(CCCC(=O)NCc2ccc(F)cc2)c(=O)c2ccccc21,15.6% (inactive)
8,CC(=O)N1CCc2cc(S(=O)(=O)Nc3ccccc3N3CCN(C)CC3)ccc21,-8.86% (inactive)
9,CN1CCN(c2ncc(NC(=O)c3ccc(C(F)(F)F)cc3)cn2)CC1,-15.2% (inactive)
10,Cc1c(-c2nn3c(-c4ccco4)nnc3s2)cccc1[N+](=O)[O-],89.2% (active)
11,COc1ccc(-c2c(C)noc2C)cc1S(=O)(=O)NC1CCCC1,-9.12% (inactive)
12,Cc1cc(F)ccc1NC(=O)c1cc(C2CC2)n2nccc2n1,-4.45% (inactive)
13,CN1[C@@H](CCC(=O)N2CCc3ccccc32)CNC(=O)[C@@H]2[C@H]1CCN2Cc1ncc[nH]1,-8.85% (inactive)
14,O=C(NCc1ccccc1)c1nc[nH]c1C(=O)NCc1cccc(C(F)(F)F)c1,-114% (inactive)
15,O=C(NCCc1ccccc1)c1ccc2c(=O)nc3c(-c4ccccc4F)n[nH]n3c2c1,2.58% (inactive)
16,Cn1nc(C2CCCN(Cc3cc(F)cc(F)c3)C2)c2nccnc21 (centres undefined),32.7% (active)
17,Cc1cc(C)nc(-n2nc(C)c(C#N)c2NC(=O)c2cccc(Cl)c2)n1,2.08% (inactive)
18,COc1ccc(-c2noc(C3(c4ccccc4)CCOCC3)n2)cc1,19.2% (inactive)
19,COc1ccc2nc3c(cc2c1)CN(Cc1ccccc1)C(=O)O3,20.1% (inactive)
20,O=C(C1Cc2ccccc2CN1S(=O)(=O)c1ccc2c(c1)OCCO2)N1CCCC1 (centres undefined),1.43% (inactive)
21,COCCN1Cc2c(C(=O)N3CCCCC3)ncn2-c2ccccc2S1(=O)=O,-27.7% (inactive)
22,O=C(NC1CCCCC1)c1ccc2c(=O)nc3c(-c4ccccc4F)n[nH]n3c2c1,49.8% (active)
23,COc1ccc(-c2ccc3nc(N4CCC(C(N)=O)CC4)sc3n2)cc1,-18.5% (inactive)

row,Structure (SMILES),inhibition
1,Cc1cc(C)n(CCC(=O)NCC2CCOCC2)n1,-2.76% (inactive)
2,CCc1cc(C2CCCN2C(=O)c2cc(-c3ccccc3F)no2)on1 (centres undefined),0.852% (inactive)
3,COc1ccccc1CNCc1c(C(=O)O)c(C)n(-c2ccccc2)c1C,27.6% (inactive)
4,Cc1cc(F)ccc1NC(=O)Cc1n[nH]c(Cc2ccccc2)n1,2.95% (inactive)
5,COc1cccc(NC(=O)c2nnn(Cc3nc(-c4cccc(C)c4)oc3C)c2N)c1,-2.67% (inactive)
6,COCCN1C(=O)Cc2c(C)nc(C3(C)CCCN(c4ccnc(C)n4)C3)nc21 (centres undefined),30.4% (active)
7,Cc1cccc(C(=O)Nc2ccc(-n3c(C)nc4ncccc4c3=O)cc2C)c1,5.93% (inactive)
8,COCCn1c(=O)[nH]c2cc(C(=O)N3CCC(Cc4ccccc4)CC3)ccc2c1=O,-0.0121% (inactive)
9,Cc1nnn(C23CC4CC(CC(C(=O)NC5CCCC5)(C4)C2)C3)n1,30.1% (active)
10,Nc1cc(C2CCN(C(=O)Cc3ccc(F)cc3)CC2)no1,1.13% (inactive)
11,CN1CCN(c2ncc(NC(=O)c3ccccn3)cn2)CC1,-1.52% (inactive)
12,O=C(Nc1ccc2oc(-c3ccccc3)nc2c1)c1cccc(-n2cnnc2)n1,3.67% (inactive)
13,O=C(COc1cccc2ccc(N3CCC(Cc4ccccc4)CC3)nc12)Nc1cccc(F)c1,84.1% (active)
14,CC(=O)c1ccc(NC(=O)Cn2c(=O)n(-c3ccccc3)c3ncccc32)cc1,10.4% (inactive)
15,Cn1c(=O)c(N2CCC(C(=O)NCc3ccc(F)cc3)CC2)nc2cccnc21,7.77% (inactive)
16,Cc1cc(C)c2nc3c(cc2c1)CN(Cc1ccco1)C(=O)O3,75.7% (active)
17,CCOc1ccc(NC(=O)Cn2cc(C(=O)c3ccc(Cl)cc3)c(=O)c3cc(OC)ccc32)cc1,-4.68% (inactive)
18,CCOc1ccc2c(c1)c(=O)c(C(=O)c1ccccc1)cn2CC(=O)Nc1ccc(OC)cc1,93.8% (active)
19,O=C(NCCc1c[nH]c2ccccc12)c1cc2cc(Cl)ccc2o1,16.2% (inactive)
20,CC(C)C(=O)N1CCN2[C@H](C[C@@H](C(=O)N(C)C)[C@]23C(=O)Nc2ccccc23)C1,18.9% (inactive)
